According to PubChem BioAssay (NCI):
About 79,000 compounds went through this panel and 15% of them were active in at least one assay; those are over-represented in the sample as a whole. A number with no mark means an inactive call. Active and inactive are the calls of the source. Cut-off read from the data, not from the text of the source: active = growth inhibition above about 70%; inactive = the rest.

Key:
[1] = NCI Yeast Anticancer Drug Screen. Data for the rad50 strain (AID 155);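 note: 0% = growth of vehicle-only cultures of the same strain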; details: S. cerevisiae rad50 strain growth inhibition, hits give high values
In short: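 Compounds were tested on a yeast strain with an engineered DNA damage repair alteration; the reported value is growth inhibition normalised to vehicle treatment.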

[2] = NCI Yeast Anticancer Drug Screen. Data for the mec2-1 strain (AID 157); details: S. cerevisiae mec2-1 strain, hits give high values
In short: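 Cells of the genetically defined mec2-1 yeast strain are incubated with test compound. Inhibition of growth is calculated against vehicle-treated controls.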

[3] = NCI Yeast Anticancer Drug Screen. Data for the sgs1 mgt1 strain (AID 161);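 note: 0% = growth of cultures given vehicle only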; details: S. cerevisiae sgs1 mgt1 strain, hits give high values
In short: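 Genetically altered yeast, compound exposure, growth inhibition relative to vehicle.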

[4] = NCI Yeast Anticancer Drug Screen. Data for the cln2 rad14 strain (AID 165);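 note: 0% = growth equal to vehicle treated cultures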; details: S. cerevisiae cln2 rad14 strain, hits give high values
In short: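 The screen exposed genetically defined yeast (cln2 rad14) to test compounds and scored growth inhibition relative to vehicle-treated controls.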

[5] = NCI Yeast Anticancer Drug Screen. Data for the bub3 strain (AID 167); details: S. cerevisiae bub3 mutant strain, hits give high values
In short: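 Growth of a checkpoint-deficient yeast mutant is measured after compound exposure. Values represent inhibition relative to vehicle.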

[6] = NCI Yeast Anticancer Drug Screen. Data for the mlh1 rad18 strain (AID 175); details: S. cerevisiae mlh1 rad18 strain growth inhibition, hits give high values
In short: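 Compound-treated yeast growth, normalised to vehicle controls. Strain bears defined DNA repair mutations.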

[7] = at 5.0 µM (retest, dose inferred, filed as 0.5)
[8] = at 50.0 µM (retest, dose inferred, filed as 5.0)

Compound	growth inhibition [1, 7]	growth inhibition [1, 8]	growth inhibition ([1]; at 50.0 µM)	growth inhibition [2, 7]	growth inhibition [2, 8]	growth inhibition ([2]; at 50.0 µM)	growth inhibition [3, 7]	growth inhibition [3, 8]	growth inhibition ([3]; at 50.0 µM)	growth inhibition [4, 7]	growth inhibition [4, 8]	growth inhibition ([4]; at 50.0 µM)	growth inhibition [5, 7]	growth inhibition [5, 8]	growth inhibition ([5]; at 50.0 µM)	growth inhibition [6, 7]	growth inhibition [6, 8]	growth inhibition ([6]; at 50.0 µM)
COc1cc(OC)c(C(=O)[O][Sn]([c]2ccccc2)([c]2ccccc2)[c]2ccccc2)cc1OC	100% (active)	98% (active)	98.4% (active)	100% (active)	100% (active)	96.3% (active)	99% (active)	99% (active)	97.3% (active)	99% (active)	99% (active)	90.5% (active)	96% (active)	99% (active)	96.1% (active)	99% (active)	100% (active)	96.7% (active)
O=C1CCSC(=S)N1c1ccc(Br)c(Cl)c1	13%	94% (active)	39.8%	9%	94% (active)	39.4%	52%	99% (active)	72.3% (active)	-4%	79% (active)	12.7%	-4%	98% (active)	13.8%	29%	99% (active)	69.5%
CN(Cc1cnc2nc(N)nc(N)c2n1)c1ccc(C(=O)NC(CCC(=O)O)C(=O)O)cc1C(F)(F)F (centres undefined)	-2%	76% (active)	72.7% (active)	61%	98% (active)	50%	-12%	62%	67.5%	-16%	5%	29%	-19%	65%	75.5% (active)	0%	86% (active)	56.9%
CC12CC[C@@H](C(C)(C)O)C1[C@@H](O)CC1(C)C2CCC2[C@@]3(C)CC[C@H](O)C(C)(C)C3C(O)C[C@]21C (some centres undefined)	17%	98% (active)	90% (active)	19%	99% (active)	92.5% (active)	9%	98% (active)	92.3% (active)	17%	98% (active)	91.4% (active)	15%	98% (active)	91.8% (active)	41%	98% (active)	91.8% (active)
CC(/C=C/c1ccco1)=N\NC(=S)NCC(C)C	13%	80% (active)	63.5%	-20%	53%	61.9%	38%	86% (active)	81.2% (active)	16%	61%	64.4%	30%	87% (active)	83.5% (active)	25%	88% (active)	75.5% (active)
CCC[CH2][Sn]([CH2]CCC)([O]C(=O)c1cc(F)ccc1F)[O][Sn]([CH2]CCC)([CH2]CCC)[O]C(=O)c1cc(F)ccc1F	83% (active)	94% (active)	65.3%	87% (active)	97% (active)	69.3%	85% (active)	96% (active)	63.2%	74% (active)	90% (active)	57.5%	93% (active)	97% (active)	81% (active)	89% (active)	96% (active)	85.9% (active)
CCc1ccc(C)nc1	-1%	-3%	20.9%	1%	-1%	1.05%	3%	0%	1.1%	0%	3%	0.85%	-2%	-5%	98.7% (active)	1%	-2%	-1.05%
CCOC(=O)/C(=C\c1cccc([N+](=O)[O-])c1)C(C)=O	36%	98% (active)	93.2% (active)	24%	99% (active)	94.8% (active)	33%	99% (active)	93.2% (active)	27%	98% (active)	90.5% (active)	62%	99% (active)	92% (active)	41%	99% (active)	92.3% (active)
N#CC(Nc1cccc(C(F)(F)F)c1)c1ccccc1C(F)(F)F (centres undefined)	-4%	97% (active)	86% (active)	3%	97% (active)	92% (active)	-11%	97% (active)	90.1% (active)	25%	46%	89% (active)	10%	97% (active)	90.5% (active)	-12%	98% (active)	84.8% (active)
CC(C(=O)O)C(N)C(=O)O (centres undefined)	-1%	4%	99.5% (active)	-1%	-6%	99.6% (active)	-2%	2%	99.3% (active)	6%	-6%	99.5% (active)	4%	-7%	99.6% (active)	-2%	3%	99.5% (active)
c1ccc(N2CCN(c3ccccc3)C2Cc2c[nH]c3ccccc23)cc1	30%	98% (active)	99.2% (active)	19%	99% (active)	98.4% (active)	25%	98% (active)	99.4% (active)	17%	99% (active)	92.5% (active)	61%	98% (active)	99.2% (active)	61%	99% (active)	98.9% (active)
COc1ccc(C(CC(=O)c2ccccc2)Sc2ccccc2N)cc1 (centres undefined)	46%	52%	-4.15%	54%	51%	26.9%	-13%	32%	32.4%	44%	20%	-13.3%	35%	57%	49.8%	36%	46%	7.35%
CNc1ccc(C(=O)NC(CCCCNC(=O)OCc2ccccc2)C(=O)OC)cc1 (centres undefined)	-3%	-1%	93.8% (active)	1%	10%	95% (active)	-18%	-17%	97.9% (active)	-5%	2%	58.1%	-4%	0%	95.6% (active)	2%	-9%	98.6% (active)
S=c1[nH]c2cc(-c3ccccc3)ccc2o1	63%	98% (active)	64.2%	37%	98% (active)	53.1%	17%	72% (active)	78% (active)	52%	65%	47.1%	19%	52%	52%	51%	98% (active)	47.8%
c1cc(CCSSCCc2ccncc2)ccn1	7%	89% (active)	27.5%	1%	87% (active)	50.9%	-1%	79% (active)	33.5%	4%	42%	72.8% (active)	1%	98% (active)	38.4%	2%	92% (active)	30.3%
O=c1cccccc1[O-].O=c1cccccc1[O-].O=c1cccccc1[O-].[Dy+3]	19%	19%	92.8% (active)	18%	18%	92.8% (active)	14%	14%	91.6% (active)	10%	10%	80.2% (active)	7%	7%	93.2% (active)	10%	10%	92% (active)
Cc1ccc(S(=O)(=O)NNC(=O)c2sc(-c3nc(C)c(C(=O)NNS(=O)(=O)c4ccc(C)cc4)s3)nc2C)cc1	2%	98% (active)	7.3%	2%	99% (active)	8%	5%	99% (active)	83.5% (active)	8%	98% (active)	-43.5%	8%	98% (active)	14.3%	2%	98% (active)	15%
COC(=O)CCC(=O)N1C/C(=C\c2ccccc2)C(=O)/C(=C/c2ccccc2)C1	5%	41%	88.6% (active)	23%	42%	95.3% (active)	5%	56%	92.5% (active)	9%	19%	16.5%	2%	22%	92.5% (active)	7%	38%	95% (active)
